Measurements: PubChem BioAssay (NCATS)
Values joined by “and” are separate entries in the source; they are usually repeats but may differ in a detail not shown here. Equal values may be shown once. Unmarked numbers belong to inactive results. Inconclusive results are not listed. A call without a number means that no potency is given here. Active and inactive are the calls of the source. Unless noted, the call rests on the fitted dose curve; in most records, active means well fitted curve in the direction sought with a large enough effect; inconclusive means small, poorly fitted or top-dose-only effect, or another doubt; inactive means no such curve, though single readings can be large; an effect the other way counts as inactive or inconclusive.

Experiments:
[1] = qHTS for inhibitors of adenylyl cyclases using a fission yeast platform: a pilot screen against the NCATS LOPAC library (AID 1347410)
In short: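 GFP from fbp1-GFP reporter, read by Acumen laser cytometry, indicates AC inhibition in fission yeast expressing AC9, GNAS and PDE4D2. Cells grown 18 h in the dark at 30C with compounds, final up to 57 uM.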

[2] = molecular target: Protein phosphatase 1D (Homo sapiens) (UniProt O15297); assay: RapidFire Mass Spectrometry qHTS Assay for Modulators of WT P53-Induced Phosphatase 1 (WIP1) (AID 1347424); further: series mostly up to about 63 µM
Chain of Protein phosphatase 1D (Homo sapiens) (O15297 whole entry, looked up): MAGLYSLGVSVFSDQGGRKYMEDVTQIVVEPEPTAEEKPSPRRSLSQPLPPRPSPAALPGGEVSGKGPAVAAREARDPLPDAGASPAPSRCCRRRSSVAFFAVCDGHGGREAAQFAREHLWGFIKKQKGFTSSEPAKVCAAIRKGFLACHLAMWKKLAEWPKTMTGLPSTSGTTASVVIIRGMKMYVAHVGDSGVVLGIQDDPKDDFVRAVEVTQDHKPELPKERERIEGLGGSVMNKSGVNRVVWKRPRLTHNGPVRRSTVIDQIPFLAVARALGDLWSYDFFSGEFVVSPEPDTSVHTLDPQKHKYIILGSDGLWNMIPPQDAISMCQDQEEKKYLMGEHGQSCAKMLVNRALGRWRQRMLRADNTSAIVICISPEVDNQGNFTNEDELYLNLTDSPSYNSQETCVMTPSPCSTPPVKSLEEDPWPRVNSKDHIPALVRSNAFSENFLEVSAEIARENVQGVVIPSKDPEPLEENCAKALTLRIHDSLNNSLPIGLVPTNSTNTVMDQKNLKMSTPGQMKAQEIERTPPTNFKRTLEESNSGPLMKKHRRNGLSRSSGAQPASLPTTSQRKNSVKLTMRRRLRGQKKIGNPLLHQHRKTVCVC
In short: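 RapidFire MS readout of dephosphorylated VEPPL-S-QETFS product, with 1 uM isotope-labelled peptide standard. Reaction: 10 nM WIP1, 2 uM phosphopeptide substrate, 5 min, room temperature, after 1 h compound preincubation; stopped with 0.5% formic acid.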

[3] = molecular target: Protein phosphatase 1D (Homo sapiens) (UniProt O15297); assay: Rhodamine-PBP qHTS Assay for Modulators of WT P53-Induced Phosphatase 1 (WIP1) (AID 1347425)
In short: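 Steps: enzyme with Rh-PBP sensor and compounds, room-temperature incubation of 1 hr, baseline read, addition of VEPPL-pS-QETFS (10 uM final), kinetic fluorescence reads at 525/598 nm. Activity equals final minus baseline signal.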

[4] = Validation qHTS assay for inhibitors of Activation Induced Cytidine Deaminase (AID): UDG Counterscreen signal (AID 1347427)
In short: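 Fluorescence at 560 nm excitation, 665 nm emission reports UDG signal after 250 mM NaOH (2x) addition and 30 min. Enzymes (AID 1 uM, UDG 2 U/mL, at 4/3x) preincubated 10 min with compound, then 4 h with 4x 250 nM DJC20/DJC23 substrate at room temperature.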

[5] = molecular target: Single-stranded DNA cytosine deaminase (Homo sapiens) (UniProt Q9GZX7); assay: Validation qHTS assay for inhibitors of Activation Induced Cytidine Deaminase (AID): AID signal (AID 1347429)
Chain of Single-stranded DNA cytosine deaminase (Homo sapiens) (Q9GZX7 whole entry, looked up): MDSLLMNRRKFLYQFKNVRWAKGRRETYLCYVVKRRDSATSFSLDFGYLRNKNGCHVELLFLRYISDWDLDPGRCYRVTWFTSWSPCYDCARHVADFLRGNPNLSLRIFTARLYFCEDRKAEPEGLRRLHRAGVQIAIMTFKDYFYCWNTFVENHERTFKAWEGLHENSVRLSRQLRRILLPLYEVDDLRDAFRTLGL
In short: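 Steps: dispense AID with UDG; pin-transfer compound up to 114 uM final; add DJC20/DJC23 substrate and hold 4 hr at room temperature; add NaOH, hold 30 min; read FRET signal (540/590 nm).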

[6] = Primary qHTS for inhibitors of La Crosse Virus (LACV) - induced cell death in SH-SY5Y cells (AID 1508616);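 further: top concentration of the series differs between compounds; higher means more rescue of cells from virus-induced death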
In short: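 SH-SY5Y, 6000 cells/well; cpd via pin tool in DMSO; LACV 0.01 MOI; 6 d 37C 5% CO2; ATPLite, 5 min RT; luminescence normalized to ±virus DMSO controls.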

[7] = molecular target: Calcium and integrin-binding protein 1 (Homo sapiens) (UniProt Q99828); assay: Validation qHTS for Identification of Calcium Integrin Binding protein 1 (CIB1) Competitor (AID 1508618)
Chain of Calcium and integrin-binding protein 1 (Homo sapiens) (Q99828 whole entry, looked up): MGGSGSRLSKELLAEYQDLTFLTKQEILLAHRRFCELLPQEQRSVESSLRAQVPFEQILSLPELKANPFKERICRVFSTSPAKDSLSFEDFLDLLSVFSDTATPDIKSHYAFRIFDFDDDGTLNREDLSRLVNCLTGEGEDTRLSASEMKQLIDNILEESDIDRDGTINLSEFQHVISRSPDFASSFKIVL
In short: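 In this qHTS validation, the LOPAC set (up to 114 uM) was tested for blocking CIB1 binding to a fluorescein-tagged alphaIIb peptide, with FP detection at 480/540 nm.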

[8] = molecular target: Calcium and integrin-binding protein 1 (Homo sapiens) (UniProt Q99828); assay: Primary qHTS for Identification of Calcium Integrin Binding Protein 1 (CIB1) Competitor (AID 1508620);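 further: GST tagged CIB1 binding a fluorescein labelled alphaIIb integrin peptide tracer; top concentration of the series differs between compounds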
In short: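 Fluorescence polarization competition: GST-tagged CIB1 (1 uM final) preincubated with compound 15 min at room temperature, then FITC-labelled alphaIIb peptide (100 nM final) added. After 15 min at room temperature, polarization read at Ex 480/Em 540.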

[9] = molecular target: Cytochrome P450 2D6 (Homo sapiens) (UniProt P10635); assay: Cytochrome P450 family 2 subfamily D member 6 (CYP2D6) small molecule antagonists: luciferase biochemical (cell-free) qHTS assay (AID 1645840; active means well fitted curve in the direction sought with a large enough effect in the repeat runs; an effect the other way counts as inactive or inconclusive; further: nearly all actives have a fitted effect of over 55% in size; further: potency means the concentration at half of the fitted maximal effect; on activity change, negative = inhibition: series mostly up to about 57 µM)
Chain of Cytochrome P450 2D6 (Homo sapiens) (P10635 whole entry, looked up): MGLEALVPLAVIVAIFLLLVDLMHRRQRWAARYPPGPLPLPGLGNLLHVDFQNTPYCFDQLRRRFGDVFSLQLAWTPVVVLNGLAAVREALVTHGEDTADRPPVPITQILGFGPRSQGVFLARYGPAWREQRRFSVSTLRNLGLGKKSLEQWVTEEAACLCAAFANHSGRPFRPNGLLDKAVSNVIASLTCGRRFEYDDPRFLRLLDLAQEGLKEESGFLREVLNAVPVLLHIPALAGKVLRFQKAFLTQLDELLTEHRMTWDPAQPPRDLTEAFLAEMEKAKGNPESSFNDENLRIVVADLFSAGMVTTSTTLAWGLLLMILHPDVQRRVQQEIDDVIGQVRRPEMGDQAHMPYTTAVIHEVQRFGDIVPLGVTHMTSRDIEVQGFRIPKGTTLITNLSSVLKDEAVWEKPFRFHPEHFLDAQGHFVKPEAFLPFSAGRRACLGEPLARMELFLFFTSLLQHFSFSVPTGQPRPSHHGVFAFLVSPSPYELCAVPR
In short: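 P450-Glo CYP2D6 system: proluciferin substrate converted by enzyme to luciferin, read by luminescence proportional to activity. Enzyme-substrate mix with compound 10 min at room temperature, then NADPH regeneration 1 h before detection reagent.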

[10] = molecular target: Cytochrome P450 2C9 (Homo sapiens) (UniProt P11712); assay: Cytochrome P450 family 2 subfamily C member 9 (CYP2C9) small molecule antagonists: luciferase biochemical (cell-free) qHTS assay (AID 1645842; active means well fitted curve in the direction sought with a large enough effect in the repeat runs; an effect the other way counts as inactive or inconclusive; further: nearly all actives have a fitted effect of over 55% in size; further: potency means the concentration at half of the fitted maximal effect; on activity change, negative = inhibition: series mostly up to about 57 µM)
Chain of Cytochrome P450 2C9 (Homo sapiens) (P11712 whole entry, looked up): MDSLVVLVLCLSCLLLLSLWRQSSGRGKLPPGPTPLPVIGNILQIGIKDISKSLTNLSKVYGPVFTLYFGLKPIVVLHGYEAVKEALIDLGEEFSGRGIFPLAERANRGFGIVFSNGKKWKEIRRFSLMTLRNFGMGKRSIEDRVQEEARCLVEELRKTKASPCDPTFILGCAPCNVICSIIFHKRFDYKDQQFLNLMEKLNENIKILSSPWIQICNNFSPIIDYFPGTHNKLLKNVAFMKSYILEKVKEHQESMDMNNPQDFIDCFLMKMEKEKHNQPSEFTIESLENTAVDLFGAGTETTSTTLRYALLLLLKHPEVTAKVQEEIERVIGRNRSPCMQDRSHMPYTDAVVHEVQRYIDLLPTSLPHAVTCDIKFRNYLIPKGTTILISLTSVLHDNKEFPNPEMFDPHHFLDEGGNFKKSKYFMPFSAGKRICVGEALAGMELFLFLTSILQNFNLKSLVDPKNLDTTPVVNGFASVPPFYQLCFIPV
In short: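 P450-Glo CYP2C9 system: proluciferin substrate with enzyme in mix containing 0.4% BSA, 10 min at room temperature, then NADPH regeneration solution added and incubated 1 h at 37C. Detection reagent stopped reaction; luminescence read after 20 min as RLU.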

Papain (Carica papaya) = Papain (Carica papaya) (UniProt P00784); assay: Primary qHTS assay for inhibitors of the protease papain (AID 1645873);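 further: papain turnover of Z-FR-AMC read as the AMC fluorescence gain over 10 min; series mostly up to about 50 µM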
Chain of Papain (Carica papaya) (P00784 whole entry, looked up): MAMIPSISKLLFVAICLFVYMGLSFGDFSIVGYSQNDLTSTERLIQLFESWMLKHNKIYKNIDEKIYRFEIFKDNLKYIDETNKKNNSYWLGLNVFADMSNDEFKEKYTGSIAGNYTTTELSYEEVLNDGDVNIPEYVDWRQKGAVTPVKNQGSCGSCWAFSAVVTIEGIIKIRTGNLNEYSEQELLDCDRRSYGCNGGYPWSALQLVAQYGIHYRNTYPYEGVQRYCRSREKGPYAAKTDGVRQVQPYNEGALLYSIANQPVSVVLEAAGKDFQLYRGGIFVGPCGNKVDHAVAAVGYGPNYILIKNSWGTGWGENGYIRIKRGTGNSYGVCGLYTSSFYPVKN

[11] = qHTS to identify inhibitors of the type 1 interferon - major histocompatibility complex class I in skeletal muscle: primary screen against the NCATS LOPAC collection (AID 1347405);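 further: human myoblasts with HiBiT tag on endogenous HLA-B stimulated by IFN-beta; lytic HiBiT luminescence reporting HLA-B protein level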
In short: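 First, engineered myoblasts carrying HLA-B-HiBiT were seeded in medium lacking dexamethasone with 4 ng/ml IFN-beta. After 1 hr, compounds were pinned in (top 46 uM final, 7 points). After 24 hrs at 37 C, luminescence was measured following 10 min lysis.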

[12] = qHTS to identify inhibitors of the type 1 interferon - major histocompatibility complex class I in skeletal muscle: primary screen against the NCATS Pharmaceutical Collection (AID 1347407);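 further: luminescence of HiBiT knocked into endogenous HLA-B as interferon-induced MHC class I level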; further: potency means the concentration at half of the fitted maximal effect
In short: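 Compounds […] were added to CRISPR-engineered HLA-B-HiBiT C25cl48 human myoblasts with 4.0 ng/ml IFN-beta. After 24 hrs at 37 C, cells were lysed and HiBiT luminescence measured.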

[13] = Primary qHTS for small molecule stabilizers of the endoplasmic reticulum resident proteome: Secreted ER Calcium Modulated Protein (SERCaMP) assay (AID 1508630); further: potency means the concentration at half of the fitted maximal effect
In short: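 The SH-SY5Y reporter protocol was run at 3 concentrations up to 38.3 uM (primary) or 11 concentrations (follow-up): 16 h compound, 100 nM thapsigargin for 4 h, then extracellular luciferase luminescence.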

[14] = molecular target: Cytochrome P450 3A4 (Homo sapiens) (UniProt P08684); assay: Cytochrome P450 family 3 subfamily A member 4 (CYP3A4) small molecule antagonists: luciferase qHTS assay (AID 1645841; active means well fitted curve in the direction sought with a large enough effect in the repeat runs; an effect the other way counts as inactive or inconclusive; further: nearly all actives have a fitted effect of over 45% in size)
Chain of Cytochrome P450 3A4 (Homo sapiens) (P08684 whole entry, looked up): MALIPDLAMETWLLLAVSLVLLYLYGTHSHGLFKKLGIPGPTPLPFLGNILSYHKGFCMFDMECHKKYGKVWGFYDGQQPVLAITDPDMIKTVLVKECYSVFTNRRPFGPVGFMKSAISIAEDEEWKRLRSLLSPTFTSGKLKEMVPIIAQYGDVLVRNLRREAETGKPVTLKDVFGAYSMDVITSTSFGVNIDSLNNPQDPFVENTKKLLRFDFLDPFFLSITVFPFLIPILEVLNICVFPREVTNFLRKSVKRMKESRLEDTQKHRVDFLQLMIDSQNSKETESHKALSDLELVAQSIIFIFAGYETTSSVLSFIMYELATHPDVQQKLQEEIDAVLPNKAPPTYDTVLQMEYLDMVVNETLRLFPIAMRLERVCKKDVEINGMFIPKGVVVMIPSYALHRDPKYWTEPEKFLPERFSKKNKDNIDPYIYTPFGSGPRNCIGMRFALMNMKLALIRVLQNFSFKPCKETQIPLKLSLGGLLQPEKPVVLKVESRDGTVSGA
In short: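 P450-Glo CYP3A4 enzyme with proluciferin substrate preincubated 10 min with compound at room temperature, then NADPH regeneration 1 h. Luciferin detection reagent added for 20 min; luminescence recorded. Ketoconazole positive control.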

[15] = qHTS to identify inhibitors of the type 1 interferon - major histocompatibility complex class I in skeletal muscle: primary screen against the NCATS Mechanism Interrogation Plate v5.0 (MIPE) Libary (AID 1347411); further: nearly all actives have a fitted effect of over 65% in size
In short: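 Seed engineered human myoblasts (HLA-B HiBit) in medium without dexamethasone containing 4 ng/ml IFN-beta; after 1 hr add compound titrations (top 46 uM final). Incubate 24 hrs at 37 C, lyse 10 min with HiBiT reagent, read luminescence.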

[16] = A High-Content qHTS Against Drug Library for the Identification of Small Molecules that Inhibit DYT1 Early Onset Primary Dystonia-Associated Cell Pathology (AID 1645839; calls by dose curve; further: series mostly up to about 46 µM)
In short: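 Cells were seeded and left for 24 h, then dosed with compound alongside tetracycline induction of mutant EGFP-TorsinA. They were incubated for 48 h, fixed in 4% paraformaldehyde, permeabilized and imaged for mislocalization (%pathology) and cell count.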

[17] = Counterscreen qHTS for small molecule stabilizers of the endoplasmic reticulum resident proteome: GLuc-NoTag assay (AID 1508627);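 further: SH-SY5Y cells given compound then 100 nM thapsigargin to empty ER calcium; series mostly up to about 76 µM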
In short: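 Counterscreen line: SH-SY5Y-GLuc-NoTag. Seed, 5 h; compound, 19 h; thapsigargin 100 nM, 4 h; 37C/5% CO2. Readout: secreted GLuc luminescence, coelenterazine 0.07x final, no lysis.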

[18] = Cell Viability qHTS for small molecule stabilizers of the endoplasmic reticulum resident proteome (AID 1508629); conditions: cell viability counter-screen, 100 nM thapsigargin for final 4 h;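 further: human SH-SY5Y neuroblastoma cells carrying the GLuc-SERCaMP reporter; compound exposure about 46 h in total before the viability read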

## COC(=O)C1=C(C)NC(C)=C(C(=O)OC(C)(C)CN(C)CCC(c2ccccc2)c2ccccc2)C1c1cccc([N+](=O)[O-])c1 (stereo not drawn)
[1]
  outcome: inactive
[2]
  Potency: inactive
[3]
  outcome: inactive
[4]
  outcome: inactive
[5]
  Potency: inactive
[6]
  Potency: inactive
[7]
  outcome: inactive
[8]
  Potency: inactive
[9]
  Potency: 2750 nM (active)
[10]
  Potency: 1.95 µM (active)
Papain (Carica papaya)
  Potency: inactive

## Cc1ccc(=O)n(-c2ccccc2)c1
[11]
  Potency: inactive
[12]
  Potency: inactive
[3]
  outcome: inactive
[4]
  outcome: inactive
[5]
  Potency: inactive
[6]
  Potency: inactive
[7]
  outcome: inactive
[8]
  Potency: inactive
[13]
  Potency: inactive
[9]
  Potency: inactive
[10]
  Potency: inactive
Papain (Carica papaya)
  Potency: inactive

## O=C1NCN(c2ccccc2)C12CCN(CCCC(c1ccc(F)cc1)c1ccc(F)cc1)CC2
[12]
  Potency: 18.7 µM (active)
[1]
  outcome: inactive
[2]
  Potency: inactive
[3]
  outcome: inactive
[4]
  outcome: inactive
[6]
  Potency: inactive
[13]
  Potency: inactive
[9]
  Potency: 436 nM (active)
[14]
  outcome: inactive
Papain (Carica papaya)
  Potency: inactive

## CN1CCN(CC(=O)N2c3ccccc3C(=O)Nc3cccnc32)CC1
[11]
  Potency: inactive
[12]
  activity change, negative = inhibition: -1.82% [at 3.83 µM]
[2]
  activity change, negative = inhibition: -2.97% [at 6.17 µM]
[3]
  activity change, negative = inhibition: 8.19% [at 4.81 µM]
[4]
  outcome: inactive
[6]
  Potency: inactive
[7]
  outcome: inactive
[8]
  activity change, negative = inhibition: -0.936% [at 12.4 µM]
[13]
  Potency: inactive
[9]
  activity change, negative = inhibition: 3.24% [at 4.83 µM]
[10]
  activity change, negative = inhibition: 3.44% [at 4.83 µM]
Papain (Carica papaya)
  Potency: inactive

## Cc1cc(C)c(/C=C2\C(=O)Nc3ccccc32)[nH]1
[1]
  outcome: inactive
[15]
  Potency: inactive
[2]
  Potency: inactive
[3]
  outcome: inactive
[4]
  outcome: inactive
[6]
  Potency: inactive
[8]
  Potency: inactive
[16]
  Potency: inactive
[9]
  Potency: inactive
[10]
  Potency: 9.77 µM (active)
Papain (Carica papaya)
  Potency: inactive

## NC(=Nc1ccccc1)Nc1ccccc1
[12]
  Potency: inactive
[2]
  Potency: inactive
[3]
  outcome: inactive
[6]
  Potency: inactive
[8]
  Potency: inactive
[17]
  Potency: inactive
[18]
  max response: 21.8%
[13]
  Potency: 3.16 µM (active)
[16]
  Potency: inactive
[9]
  Potency: 461 nM (active) and 1.55 µM (active)
[10]
  Potency: inactive

## CCCCNC(=O)NS(=O)(=O)c1ccc(C)cc1
[1]
  outcome: inactive
[2]
  Potency: inactive
[3]
  outcome: inactive
[4]
  outcome: inactive
[5]
  Potency: inactive
[6]
  Potency: inactive
[7]
  outcome: inactive
[8]
  Potency: inactive
[13]
  Potency: inactive
[9]
  Potency: inactive
Papain (Carica papaya)
  Potency: inactive

## COCC(=O)O[C@]1(CCN(C)CCCc2nc3ccccc3[nH]2)CCc2cc(F)ccc2[C@@H]1C(C)C
[1]
  outcome: inactive
[3]
  outcome: inactive
[4]
  outcome: inactive
[5]
  Potency: inactive
[6]
  Potency: inactive
[7]
  outcome: inactive
[8]
  Potency: inactive
[13]
  Potency: inactive
[9]
  Potency: 49 nM (active)
[10]
  Potency: inactive

## CCOC(=O)C1=C(C)NC(C)=C(C(=O)OC)C1c1cccc(Cl)c1Cl (stereo not drawn)
[1]
  outcome: inactive
[2]
  Potency: inactive
[6]
  Potency: inactive
[8]
  Potency: inactive
[13]
  Potency: inactive

## CCC(=O)c1ccc2c(c1)N(CCCN(C)C)c1ccccc1S2
[11]
  Potency: inactive
[12]
  Potency: inactive
[3]
  outcome: inactive
[4]
  outcome: inactive
[5]
  Potency: inactive
[6]
  Potency: inactive
[7]
  outcome: inactive
[8]
  Potency: inactive
[17]
  Potency: inactive
[9]
  Potency: 490 nM (active)
[10]
  Potency: inactive
Papain (Carica papaya)
  Potency: inactive

## O=C(O)CCCCCCCC(=O)O
[11]
  Potency: inactive
[12]
  Potency: inactive
[3]
  outcome: inactive
[4]
  outcome: inactive
[5]
  Potency: inactive
[6]
  Potency: inactive
[7]
  outcome: inactive
[8]
  Potency: inactive
[13]
  Potency: inactive
[16]
  Potency: inactive
[9]
  Potency: inactive
[10]
  Potency: inactive
Papain (Carica papaya)
  Potency: inactive
